In ChEMBL document CHEMBL3433997, “St. Jude Leishmania screening dataset” (2016):

Assays:
Format in all cases: functional
[1] = target: Solute carrier family 2, facilitated glucose transporter member 1 (Homo sapiens) (UniProt P11166); assay: ST_JUDE_LEISH: Cytotoxicity at 2uM final concentration against transgenic Leishmania Mexicana promastigotes LmGLUT1 that are glucose transport deficient and complemented with the human glucose transporter GLUT1. Activity is measured by DNA content using SYBR green in vitro
[2] = target: Hexose transporter 1 (Plasmodium falciparum) (UniProt O97467); assay: ST_JUDE_LEISH: Cytotoxicity at 2uM final concentration against transgenic Leishmania Mexicana promastigotes LmPfHT that are glucose transport deficient and complemented with the Plasmodium falciparum hexose transporter. Activity is measured by DNA content using SYBR green in vitro
[3] = target: Glucose transporter (Leishmania mexicana) (UniProt O61059); assay: ST_JUDE_LEISH: Cytotoxicity at 2uM final concentration against transgenic Leishmania Mexicana promastigotes LmGT2 that are glucose transport deficient and complemented with the L. Mexicana glucose transporter 2. Activity is measured by DNA content using SYBR green in vitro

Solute carrier family 2, facilitated glucose transporter member 1 (Homo sapiens), sequence (P11166 whole entry): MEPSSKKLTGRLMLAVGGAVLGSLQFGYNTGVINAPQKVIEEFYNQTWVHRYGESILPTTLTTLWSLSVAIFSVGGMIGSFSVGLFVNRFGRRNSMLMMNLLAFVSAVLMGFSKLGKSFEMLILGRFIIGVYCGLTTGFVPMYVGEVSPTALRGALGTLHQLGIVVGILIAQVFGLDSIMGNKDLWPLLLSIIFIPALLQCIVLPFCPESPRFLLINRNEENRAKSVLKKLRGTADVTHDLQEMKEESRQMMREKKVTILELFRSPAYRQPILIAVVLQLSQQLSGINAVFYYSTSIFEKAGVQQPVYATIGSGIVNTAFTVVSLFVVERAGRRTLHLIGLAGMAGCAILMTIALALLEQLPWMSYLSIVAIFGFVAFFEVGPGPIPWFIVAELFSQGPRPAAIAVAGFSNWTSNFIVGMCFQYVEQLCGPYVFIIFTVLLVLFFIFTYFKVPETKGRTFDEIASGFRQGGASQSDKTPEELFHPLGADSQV

| Structure (SMILES) | inhibition [1] [%] | inhibition [2] [%] | inhibition [3] [%] |
| --- | --- | --- | --- |
| c1ccc2c(NCCCCCCCCCNc3ccnc4ccccc34)ccnc2c1 | -0.85 | 4.91 | 8.19 |
| COc1ccc(CCNCCCCCCNCCc2ccc(OC)c(OC)c2Cl)c(Cl)c1OC | 0.05 | -0.34 | 0.35 |
| CS(=O)(=O)CCNCc1cccc(-c2ccc3c(Nc4ccc(Oc5cccnc5)cc4)ccnc3c2)c1 | -1.35 | -1.49 | -3 |
| CN(CCCCNC(=O)/C=C/c1ccccc1)C1CC2(CCN(C(=O)OC(C)(C)C)CC2)c2ccccc21 (configuration not stated) | 3.4 | 3.28 | 1.67 |
| Cn1nc(C(=O)N2CCC(c3[nH]ncc3Cc3ccccc3)CC2)c2ccccc2c1=O | 0.16 | 2.06 | 2.12 |
| CN(C)CCN(Cc1ccccc1)c1ccc([N+](=O)[O-])cc1C(F)(F)F | 7.95 | 7.06 | 8.1 |
| COc1ccc(NC(=O)CCNc2cc(C)nc(NCCc3ccc(F)cc3)n2)cc1 | -0.52 | 0.39 | -0.01 |
| COc1ccc(NC(=O)Nc2ccc(Nc3nc(C)cc(N4CCCC4)n3)cc2)cc1 | 4.49 | 3.69 | 1.68 |
| CCOCCCNc1ncc(-c2ccsc2)c(-c2nc(C)cs2)n1 | 8 | 6.73 | 7.32 |
| O=C(Nc1ccc(Cl)cc1)c1ccc(CN2CCCN(Cc3ccsc3)CC2)cc1 | 2.78 | 1.42 | 7.21 |
| CCc1cn2c3c(cc(C(=O)N[C@@H](Cc4ccccc4)[C@H](O)CN[C@@H](C)CC)cc13)N(C)S(=O)(=O)CC2 | 0.43 | 2.23 | -0.58 |
| OC(CNCc1cccc(Oc2ccc(Cl)cc2)c1)c1cccc(C(F)(F)F)c1 (configuration not stated) | 1.7 | 1.81 | -0.71 |
| Cc1nc(-c2cccc(C(F)(F)F)c2)n2nc(Nc3ccc(OCCN4CCCC4)cc3)ncc12 | 76 | 53.7 | 9.22 |
| O=C1CCCN1CCCNCc1cccc(-c2cccc(-c3nc4cc(F)ccc4[nH]3)c2)c1 | 0.85 | 1.31 | 0.04 |
| Cc1nc(C)c(-c2ccc(Cl)cc2Cl)c(O)c1Br | 1.43 | 0.95 | 3.83 |
| Cc1cc(C(=O)CN2C(=O)NC3(CCCc4ccccc43)C2=O)c(C)n1Cc1ccc(F)cc1 (configuration not stated) | 2.81 | 2.54 | 5.14 |
| CN(CC(=O)Nc1cc(C(F)(F)F)ccc1-n1cncn1)Cc1ccc2ccccc2c1 | 2.14 | 1.25 | 1.8 |
| CCCCCCc1cc2cc(-c3nc(-c4ccc(OC)cc4)cs3)c(=O)oc2cc1O |  |  | -8.01 |
| CC(C)c1cc2c(ccc3nc(N)nc(N)c32)[nH]1 | 9.81 | 31 | 8.49 |
| O=C(NCCCCN1CCC(O)(c2ccc(Cl)cc2)CC1)c1ccc(Br)cc1 | 4.03 | 2.65 | 4.04 |
| COc1ccc2c(=NN=Cc3ccncc3)cc(C)[nH]c2c1 | 4.05 | 3.94 | 3.63 |
| Cc1c(Br)cc2nc(-c3ccc(C(=O)NC4CCN(Cc5ccccc5)CC4)cc3)[nH]c2c1C | 1.63 | 1.85 | 0.51 |
| Cc1cccc2nc(-c3cccc(-c4cccc(C(=O)NCc5nccn5C)c4)c3)[nH]c12 | 11.5 | 10.8 | 10.2 |
| CCNc1cc(-c2cccc(OC)c2)nc(Nc2ccc(F)cc2)n1 | 7.43 | 7.1 | 2.87 |
| CCOC(=O)c1c(NC(NC(=O)c2ccc(C(C)(C)C)cc2)C(Cl)(Cl)Cl)sc2c1CCCC2 (configuration not stated) | 10.5 | 8.72 | 9.68 |
| Cc1cc(NC(=O)Nc2cccc(C#N)c2)c2ccccc2n1 | 4.37 | 4.11 | 3.04 |
| Fc1cccc(COc2ccc(Nc3ncnc4sc(C#C[C@H]5CC[C@H](CN6CCOCC6)N5)cc34)cc2Cl)c1 | 0.36 | -0.26 | -0.26 |
| Oc1ccc(-c2cc(COc3ccccc3C(F)(F)F)c(C3=CCNCC3)cc2COc2ccccc2C(F)(F)F)cc1 | 2.69 | 2.67 | -0.12 |
